Hit rate of the full screen: of about 50,000 compounds, about 800 (1.6%) showed an effect of 50% or more. Only a selection was taken, and strong results are over-represented in it overall.

In the assay the target is Bcl-2-like protein 10 (Homo sapiens) (UniProt Q9HD36). Description: Phenotype converters, Bcl-B/TR3 peptide binding displacement, primary biochemical FP (AID 1240).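 Further: 0% = Bcl-B with tracer peptide and DMSO and 100% = tracer peptide lacking Bcl-B.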 The following applies: GST-Bcl-B / FITC-TR3 peptide fluorescence polarization; stronger effect = higher value; compound at 3.75 mg/L.
Sequence of Bcl-2-like protein 10 (Homo sapiens) (Q9HD36 whole entry, looked up): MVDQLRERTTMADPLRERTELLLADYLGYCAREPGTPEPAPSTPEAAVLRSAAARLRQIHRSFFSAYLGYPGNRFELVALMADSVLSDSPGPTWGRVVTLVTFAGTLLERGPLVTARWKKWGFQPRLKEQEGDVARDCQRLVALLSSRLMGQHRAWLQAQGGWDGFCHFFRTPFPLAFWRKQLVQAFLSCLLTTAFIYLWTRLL
As for `CCNC(=O)C(=O)Nc1ccc(OCC)cc1`, the displacement is 7.5%.
Turning to `COc1ccccc1CC(=O)N1CCN(c2ccc([N+](=O)[O-])cc2)CC1`, the displacement is 11.9%.
As for `Cc1cccc(NC(=O)COc2ccccc2)n1`, the displacement worked out at 13.2%.
In the case of `Cc1ccc(S(=O)(=O)/N=C(\c2ccccc2)N(C)C)cc1`, the displacement is 13.2%.
The same measure for `CCOc1ccc2nc(NC(=O)C(c3ccccc3)c3ccccc3)sc2c1`: 66.7%; for `COc1ccc(OC)c(N=Cc2c(O)n(-c3ccccc3C)c(=O)[nH]c2=O)c1`: 7.3%.
`C[N+]1=C(CC(=O)Nc2ccccc2Cl)c2ccccc2CC1(C)C`: the displacement was determined as 1.4%.
Regarding `CCOc1ccc(/C=N\NC(=O)c2ccc(Br)cc2)c(O)c1`, the displacement is 6.9%.
For the compound `Cc1cccc(NC(=O)C2C(c3ccccc3)=C2c2ccccc2)c1C`, the displacement was 5.5%.
As to `COc1ccc(-c2occ(C(=O)O)c2C(=O)O)cc1`, the displacement was found to be 0.2%.
Take `COc1cc(/C=C(\C#N)c2nc3ccc(C)cc3[nH]2)cc(OC)c1O`: the displacement is -65.6%.
In the case of `O=C1/C(=C/c2cccc([N+](=O)[O-])c2)SC(=S)N1C1CCS(=O)(=O)C1` (stereo unspecified), the displacement is 2.2%.
Turning to `C/C(=N/NC(=O)COc1cccc(Cl)c1)c1ccccc1O`, the displacement came to 9.1%.
In the case of `COc1ccc(S(=O)(=O)N(CC(=O)N[C@@H]2CCCC[C@H]2O)c2ccc(C)cc2)cc1OC`, the displacement was 0.1%.
For `CCOc1ccccc1NC(=O)/C=C/c1ccc(Cl)cc1`, the displacement stood at 11.4%.
Regarding `CN1CCN(CCOCCOc2ccccc2)CC1`, the displacement came out at -7.9%.
Consider `COc1cc2c(C)nc3c(cnn3-c3ccccc3)c2cc1OC`, for which the displacement is -5.8%.
As to `O=[N+]([O-])c1ccc2oc(-c3ccccc3)nc2c1`, the displacement was determined as 5%.
Then `COc1cc(/C=N/NC(N)=O)ccc1OCC(=O)N1CCCCC1`, with -4.4%.
The same measure for `Cc1ccc(/C=C/C(=O)Nc2cccc3ncccc23)o1`: 27.1%.
For `CCOC(=O)C1=C(O)/C(=C/c2ccccc2)SC1=Nc1ccc([N+](=O)[O-])cc1`, the displacement was -0.9%.
Turning to `COc1ccccc1-n1c(SCC(=O)c2ccccc2)nc2ccccc2c1=O`, the displacement is -4.7%.
Turning to `COC(=O)c1ccc(-n2c(C)cc(/C=C3\SC(NC(C)=O)=NC3=O)c2C)cc1`, the displacement was 114%.
With `CN1CCN(Cc2c(O)ccc3c4c(c(=O)oc23)CCC4)CC1`, the displacement is -0.5%.
Take `O=C(Nc1ccc2nn(-c3ccc(Cl)cc3)nc2c1)c1cccnc1`: the displacement is 29.6%.
Consider `O=C(Nc1cccc(C(F)(F)F)c1)c1cccc(N2C(=O)c3ccccc3C2=O)c1`, for which the displacement turned out to be -5.6%.
Regarding `CSc1ccc(/C=N\NC(=O)COc2ccc(C)cc2)cc1`, the displacement is 11.8%.
The same measure for `CC(Oc1ccccc1)C(=O)N1CCC(Cc2ccccc2)CC1` (stereo unspecified): 3.1%.
For `CCOC(=O)C1=C(C)NC(=O)CC1c1cc2c(cc1Br)OCO2` (stereo unspecified), the displacement came out at -6.4%.
Then `COc1ccc(-c2nc3c(n2O)CCC/C3=N\O)cc1OC`, with 16.6%; and `Cc1ccc(-c2csc(-c3cc4ccccc4oc3=O)n2)cc1`, with 154%.
Regarding `CCOC(=O)C1=C(C)N=c2s/c(=C\c3ccc(NC(C)=O)cc3)c(=O)n2C1c1ccc(OC)c(OC)c1` (stereo unspecified), the displacement was 88.9%.
`O=C(Cn1c2ccccc2c(=O)c2ccccc21)N/N=C/c1cc([N+](=O)[O-])ccc1N1CCCCCC1`: the displacement turned out to be -7%.
As to `COc1ccc(C(=O)CN2CCN(CCN3C(=O)c4cccc5cccc(c45)C3=O)CC2)cc1`, the displacement was 9.4%.
The same measure for `O=C1OC(c2ccccc2)=C/C1=C\c1c(Cl)cccc1Cl`: -5.8%; for `CC(C)COc1ccc(C(=O)Nc2ccc(-c3nc4ncccc4o3)cc2)cc1`: 50.1%.
`Cc1ccc(N(CC(=O)O)S(=O)(=O)c2ccc(F)cc2)cc1`: the displacement is 8.4%.
Regarding `O=c1ccc([N+](=O)[O-])ccc1Nc1ccccn1`, the displacement stood at 58.1%.
Then `CC(NC(=O)c1ccc(F)cc1)C1CC1` (stereo unspecified), with 4.6%.
Take `CN1C(=O)C(=Cc2cn(CC(=O)Nc3ccccc3)c3ccccc23)C(=O)N(C)C1=O`: the displacement is -6.8%.
Take `CCC1=NN2C(=N)/C(=C/c3ccc(-c4cccc([N+](=O)[O-])c4)o3)C(=O)N=C2S1`: the displacement was determined as 124%.
Turning to `COc1ccc(OC)c(/C=C2\SC(=S)N(c3ccccc3C)C2=O)c1`, the displacement worked out at 158%.
Then `COc1ccc(CN2CCN(C(=O)c3ccc(F)cc3)CC2)cc1Br`, with 8.4%.
Consider `O=C(O)CN(c1ccccc1)S(=O)(=O)c1ccccc1[N+](=O)[O-]`, for which the displacement worked out at 4.7%.
The same measure for `COc1cccc(/C=C2\SC(=S)N(Cc3ccccc3)C2=O)c1OC`: 8.6%.
`COc1ccc(C=C2C(=O)c3ccccc3C2=O)c(OC)c1`: the displacement turned out to be 181%.
Regarding `O=c1[nH]c(=O)n(-c2cccc(C(F)(F)F)c2)c(O)c1C=C1C=CC=N1`, the displacement was found to be 6.3%.
Take `O=c1/c(=C/c2ccc(Sc3ccccc3)o2)sc2nc3ccccc3n12`: the displacement is 48.5%.
In the case of `Cc1ccc(N2C(=O)Cn3c2nc2c3c(=O)n(C)c(=O)n2C)cc1Cl`, the displacement is -12.5%.
The same measure for `CCCCCCCNC1CC(=O)N(c2ccc(Br)cc2)C1=O` (stereo unspecified): 1.7%; for `CC(C)(C)c1ccc(OCCn2cc(/C=C3/SC(=S)NC3=O)c3ccccc32)cc1`: 15.2%.
In the case of `COc1cc(/C=N/Nc2ncc(C)c(=O)[nH]2)cc(OC)c1O`, the displacement is 6.6%.
For the compound `Cn1c(CNc2ccc(O)cc2)nc2ccccc21`, the displacement worked out at 76.7%.
As to `COc1ccc(NC(=O)/C(=C\c2ccccc2OC)NC(=O)c2ccccc2OC)cc1`, the displacement was 3%.
Turning to `CSc1ccc(Cl)c(C(=O)Nc2ccc(Cl)cn2)c1`, the displacement is -39.3%.
Regarding `O=[N+]([O-])c1ccc(N2CCOCC2)cc1NC1CC1`, the displacement was determined as 4%.
The same measure for `O=C1Nc2ccc(Br)c3cccc1c23`: 15.9%.
For `COc1ccc(N2C(=O)/C(=C\c3ccc(OC)cc3OC)N=C2c2ccccc2)cc1`, the displacement came out at 192%.
For the compound `CCC(c1ccccc1)c1nnc(NC(=O)Nc2cccc(Cl)c2)s1` (stereo unspecified), the displacement worked out at -0.8%.
As for `COC(=O)CSc1nnc2n(-c3ccc(OC)cc3)c(=O)c3c4c(sc3n12)CCCC4`, the displacement is 5.6%.
Turning to `CC(c1ccccc1)N1C(=O)C(=Cc2c(NCC3CCCO3)nc3ccccn3c2=O)SC1=S` (stereo unspecified), the displacement is -14.7%.
As to `O=C(O)c1ccc(-c2ccc(C=C3C(=O)c4ccccc4C3=O)o2)cc1Cl`, the displacement is 25.2%.
Consider `N#C/C(=C\c1cn(CC(=O)Nc2ccccc2)c2ccccc12)C(=O)Nc1ccccc1Cl`, for which the displacement was found to be 126%.
In the case of `N#C/C(=C/c1ccc(O)cc1)C(=O)Nc1cccc(Br)c1`, the displacement is -32.7%.
As for `CCN1C(=O)/C(=C\c2ccc(OCc3ccccc3Cl)cc2)SC1=S`, the displacement was 15.9%.
Turning to `CCN(CC)c1ccc(/C=C2/C(=O)NN(c3cccc(Cl)c3)C2=O)c(O)c1`, the displacement was 1.9%.
Turning to `O=C1c2ccccc2C(=O)c2c(NC(=O)C3CC4CCC3C4)cccc21` (stereo unspecified), the displacement was -7.7%.
Consider `O=S(=O)(NC(=S)c1ccccc1)c1ccc(I)cc1`, for which the displacement is 11.9%.
Consider `CCOc1cc(/C=C2\C=C(c3ccc(Br)cc3)OC2=O)ccc1OC(C)=O`, for which the displacement was 12.6%.
`N#C/C(=C\c1ccc(F)cc1)c1nn(CCO)c(N)c1C#N`: the displacement is -45.5%.
Then `CC1CN(C(=O)c2ccccc2C(=O)c2ncc[nH]2)CC(C)O1` (stereo unspecified), with -0.9%.
Turning to `COc1cccc(C(=O)Nc2ccc(Cl)c(-c3nc4cc(Cl)ccc4o3)c2)c1`, the displacement was 105%.
Regarding `Cc1nc(C)c(/C(O)=C/c2nc3ccc([N+](=O)[O-])cc3oc2=O)s1`, the displacement came out at -12%.
The same measure for `COc1cc(OC)cc(C(=O)Nc2ccc3oc(-c4ccc(I)cc4)nc3c2)c1`: -5.8%; for `CCn1c(O)c(/C=N/N=C/c2ccccc2)c2ccc(C3=NNC(=O)CC3)cc21`: 119%; for `COc1ccc(C2CC(C(F)(F)F)n3ncc(C(=O)NC(C)(C)C)c3N2)cc1` (stereo unspecified): 3.6%.
For the compound `O=C(c1ccc2nc3c4ccccc4c4ccccc4c3nc2c1)N1CCOCC1`, the displacement is 18.3%.
Consider `CCCC1=NN2C(=N)/C(=C/c3ccc(-c4ccc([N+](=O)[O-])cc4C)o3)C(=O)N=C2S1`, for which the displacement came to 140%.
`CCOC(=O)C1=C(C)N=c2s/c(=C\c3ccc(NC(C)=O)cc3)c(=O)n2C1c1ccccc1` (stereo unspecified): the displacement is -24.8%.
With `Cc1ccc(/C=C/C(=O)c2c3c(c(C)[nH]c2=O)CCCC3)cc1`, the displacement was 49.3%.
The same measure for `C/C(=N\N=C1\NC(=O)C(CC(=O)NCc2ccccc2)S1)C(C)C` (stereo unspecified): 0.3%; for `COc1ccc(CCNC(=O)c2c(Cl)ccc(Cl)c2OC)cc1OC`: 57%; for `COc1ccc(C2NCCc3c2[nH]c2ccccc32)cc1OC` (stereo unspecified): 8.4%.
As to `Cc1cc(C)nc(SCC(=O)N(c2ccccc2)c2ccccc2)n1`, the displacement turned out to be -6.6%.
Take `CC(=O)NC1=NC(=O)/C(=C\C=Cc2ccccc2)S1`: the displacement is -42.4%.
Then `CCc1ccc(/C=C2\C(=O)NN(c3ccc(Cl)c(Cl)c3)C2=O)cc1`, with 5.7%.
In the case of `CC1=C(C(=O)OC2CCCCC2)C(c2ccc(Br)cc2)NC(=O)N1` (stereo unspecified), the displacement came out at 17.5%.
The same measure for `COC(=O)c1ccc(/C=N/NC(=O)CCc2c(C)n[nH]c2C)cc1`: 4.2%; for `O=c1[nH]c(=O)n(-c2ccc(Cl)cc2)c(O)c1C=Nc1cccc(F)c1`: 10%.
Then `COc1ccc(Cc2nc(-c3ccc(Cl)cc3)no2)cc1OC`, with 1.1%; and `O=C1/C(=C/c2cccc(Br)c2)SC(=S)N1Cc1ccco1`, with 3.6%.
With `C=CCN1C(=O)/C(=C\c2cccc(OCc3cccc4ccccc34)c2)SC1=S`, the displacement is 15.9%.
As to `C=CCN1C(=O)/C(=C\c2ccc(-c3ccccc3Cl)o2)SC1=S`, the displacement worked out at 149%.
`CC(C)(C)CC(C)(C)NC(=O)c1ccc2nccnc2c1`: the displacement was determined as 14.3%.
`COc1cc(/C=N/NC(=O)/C(=C\C=C\c2ccccc2)NC(=O)c2ccccc2)cc(OC)c1O`: the displacement is -2.3%.
For `Cc1cc(Nc2ccccc2)n2c(nc3ccccc32)c1C#N`, the displacement was -2.8%.
Consider `O=C1C(NC2CCCCC2)=C(N2CCCCC2)C(=O)c2ccccc21`, for which the displacement was 7.4%.
Then `COc1ccc(CCNC(=O)/C=C\c2ccccc2)cc1OC`, with 6.7%.
With `N#C/C(=C\c1cccs1)c1nc(-c2ccc(Cl)cc2Cl)cs1`, the displacement was determined as 129%.
Take `Cc1ccc(-c2csc(NC(=O)C3C4CCC(C4)C3C(=O)O)n2)c(C)c1` (stereo unspecified): the displacement came out at -0.1%.
Then `COc1ccc(NC(=O)CSCCc2ccccn2)c([N+](=O)[O-])c1`, with 10.5%; and `Brc1ccc(CN2CCN(C3CCN(Cc4ccccc4)CC3)CC2)cc1`, with -15.5%.
Then `NC(=O)c1ccc(NC(=O)CCN2C(=O)c3ccccc3C2=O)cc1`, with 26.7%; and `Cc1cc(C(=O)O)ccc1-n1c(C)ccc1C`, with 81.4%; and `CC(=O)NC1=NC(=O)/C(=C\c2ccccc2Cl)S1`, with 14%.
The same measure for `Cc1c(NC(=O)/C=C/c2cn(-c3ccccc3)nc2-c2ccc(F)cc2)c(=O)n(-c2ccccc2)n1C`: 12.2%.

The record behind these values is PubChem BioAssay AID1240 (Sanford-Burnham Center for Chemical Genomics, 2008).
